Reference: PubChem BioAssay (EPA / NIEHS)
Calls of active or inactive are those of the source. Rule for the calls: active = hit-call score of the fitted dose curve at least 0.9, where 1 is the maximum; inactive = score below 0.9.

Legend:
Settings in all cases: mRNA level, 48 h; actives raise or lower the signal
[1] = read-out: JUN Transcription Factor, JUN (gene 3725); experiment: LTEA_HepaRG_JUN: Life Technologies and Expression Analysis (LTEA) Assay for JUN Transcription Factor using HepaRG (AID 2283513)
Outline: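 Read-out is JUN transcript level by TaqMan qRT-PCR, normalized to ACTB, GAPDH and POLR2A, after 48 h chemical treatment of HepaRG cells. Concentration-response spanned eight half-log points up to 100 uM in 0.5% DMSO.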

[2] = read-out: Lipoprotein lipase (LPL), LPL (gene 4023); experiment: LTEA_HepaRG_LPL: Life Technologies and Expression Analysis (LTEA) Assay for Lipoprotein lipase (LPL) using HepaRG (AID 2283515)
Outline: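 HepaRG, 48 h exposure, 8-pt half-log dilutions from 100 uM, 0.5% DMSO vehicle, duplicates; qRT-PCR (Fluidigm array) of LPL mRNA vs housekeeping genes; bidirectional curve fit relative to DMSO baseline.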

[3] = read-out: MicroRNA 122 (MIR122), gene 406906; experiment: LTEA_HepaRG_MIR122: Life Technologies and Expression Analysis (LTEA) Assay for MicroRNA 122 (MIR122) using HepaRG (AID 2283516); note: the transcript read is the microRNA miR-122
Outline: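 Human liver HepaRG cultures receive test chemicals for 48 h at eight half-log concentrations from 100 uM. Expression is quantified by qRT-PCR with ACTB/GAPDH/POLR2A normalization and fitted bidirectionally against 0.5% DMSO.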

[4] = read-out: matrix metalloproteinase-10 (MMP10), MMP10 (gene 4319); experiment: LTEA_HepaRG_MMP10: Life Technologies and Expression Analysis (LTEA) Assay for matrix metalloproteinase-10 (MMP10) using HepaRG (AID 2283517)
Outline: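 Transcript levels come from Fluidigm qRT-PCR normalized to three housekeeping genes, with curves fitted bidirectionally against 0.5% DMSO. Human HepaRG cells were dosed for 48 hours at concentrations up to 100 uM.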

MYC, MYC (gene 4609) = experiment: LTEA_HepaRG_MYC: Life Technologies and Expression Analysis (LTEA) Assay for MYC using HepaRG (AID 2283518)
Outline: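 qRT-PCR read-out of MYC transcript (Fluidigm TaqMan, housekeeping-normalized) after 48 h chemical exposure of HepaRG cells; eight concentrations, top 100 uM, half-log steps. Bidirectional curve fitting against 0.5% DMSO vehicle baseline.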

[5] = read-out: matrix metalloproteinase-3 (MMP3), MMP3 (gene 4314); experiment: LTEA_HepaRG_MMP3: Life Technologies and Expression Analysis (LTEA) Assay for matrix metalloproteinase-3 (MMP3) using HepaRG (AID 2283519)
Outline: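 qRT-PCR read-out of MMP3 mRNA (normalised to three housekeeping genes) in HepaRG liver cells after 48 h chemical exposure; 8-point half-log series, top 100 uM, 0.5% DMSO vehicle. Bidirectional curve fitting against DMSO baseline.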

[6] = read-out: Paternally Expressed 10 (PEG10), PEG10 (gene 23089); experiment: LTEA_HepaRG_PEG10: Life Technologies and Expression Analysis (LTEA) Assay for Paternally Expressed 10 (PEG10) using HepaRG (AID 2283520);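 for AC50: differentiated HepaRG human liver cells in serum-free induction medium with 0.5% DMSO; PEG10 transcript by qRT-PCR normalised to ACTB GAPDH and POLR2A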
Outline: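 Human HepaRG cultures are dosed for 48 h across an eight-point half-log series starting at 100 uM, with 0.5% DMSO as vehicle and baseline. Gain or loss of PEG10 transcript is measured by qRT-PCR and fitted in both directions.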

[7] = read-out: Protein phosphatase 2A (PPP2R4), PTPA (gene 5524); experiment: LTEA_HepaRG_PPP2R4: Life Technologies and Expression Analysis (LTEA) Assay for Protein phosphatase 2A (PPP2R4) using HepaRG (AID 2283522)
Outline: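 Cells were plated, cultured 48 h, switched to serum-free induction medium, then dosed for 48 h (8 points, max 100 uM, 0.5% DMSO). RNA was isolated and PPP2R4 expression measured by TaqMan qRT-PCR.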

[8] = read-out: Phosphatase and tensin (PTEN), PTEN (gene 5728); experiment: LTEA_HepaRG_PTEN: Life Technologies and Expression Analysis (LTEA) Assay for Phosphatase and tensin (PTEN) using HepaRG (AID 2283523)
Outline: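 HepaRG, 48 h exposure, 8-pt half-log series from 100 uM top, 0.5% DMSO vehicle, duplicates. Readout: Fluidigm qRT-PCR of PTEN transcript; housekeeping normalization (ACTB, GAPDH, POLR2A). Gain or loss fitted relative to DMSO baseline.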

[9] = read-out: solute carrier (SLC22A1), SLC22A1 (gene 6580); experiment: LTEA_HepaRG_SLC22A1: Life Technologies and Expression Analysis (LTEA) Assay for solute carrier (SLC22A1) using HepaRG (AID 2283524);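 for AC50: differentiated human HepaRG liver cells in serum-free induction medium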
Outline: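 qRT-PCR readout (TaqMan, Fluidigm arrays) of SLC22A1 transcript, normalized to three housekeeping genes; bidirectional curve fit relative to 0.5% DMSO vehicle. Differentiated human HepaRG cells, 48 h chemical exposure, top concentration 100 uM, half-log steps, eight points.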

[10] = read-out: Pyruvate Dehydrogenase Kinase 4 (PDK4), PDK4 (gene 5166); experiment: LTEA_HepaRG_PDK4: Life Technologies and Expression Analysis (LTEA) Assay for Pyruvate Dehydrogenase Kinase 4 (PDK4) using HepaRG (AID 2283525)
Outline: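 HepaRG (human liver line), 48 h chemical exposure, 8-pt half-log CRC top 100 uM, 0.5% DMSO vehicle, duplicates. Readout: TaqMan qRT-PCR of PDK4 mRNA, housekeeping-normalized; gain/loss fit relative to DMSO baseline.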

[11] = read-out: NAD(P)H dehydrogenase [quinone] 1 (NQO1), NQO1 (gene 1728); experiment: LTEA_HepaRG_NQO1: Life Technologies and Expression Analysis (LTEA) Assay for NAD(P)H dehydrogenase [quinone] 1 (NQO1) using HepaRG (AID 2283526)
Outline: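 Transcript induction or suppression is quantified by qRT-PCR in human HepaRG liver cells dosed for 48 hours. Eight half-log concentrations topping at 100 uM are used, with 0.5% DMSO as vehicle and baseline.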

[12] = read-out: Nuclear factor erythroid 2-related factor 2 (Homo sapiens) (UniProt Q16236); experiment: LTEA_HepaRG_NFE2L2: Life Technologies and Expression Analysis (LTEA) Assay for Nuclear factor erythroid 2-related factor 2 (NFE2L2) Transcription Factor using HepaRG (AID 2283527);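 for outcome: TaqMan qRT-PCR transcript level normalised to ACTB GAPDH and POLR2A housekeeping genes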
Outline: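 HepaRG, 48 h dosing, 8-pt half-log series from 100 uM in 0.5% DMSO, duplicates. Read-out: NFE2L2 mRNA by qRT-PCR (ACTB/GAPDH/POLR2A normalization). Bidirectional curve fit vs DMSO baseline.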

[13] = read-out: succinate dehydrogenase complex iron sulfur subunit B (SDHB), SDHB (gene 6390); experiment: LTEA_HepaRG_SDHB: Life Technologies and Expression Analysis (LTEA) Assay for succinate dehydrogenase complex iron sulfur subunit B (SDHB) using HepaRG (AID 2283528)
Outline: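 Readout is SDHB transcript level by qRT-PCR, normalised to three housekeeping genes and fitted bidirectionally against 0.5% DMSO vehicle. Human HepaRG cells were treated for 48 h at up to 100 uM.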

[14] = read-out: Signal transducer and activator of transcription 3 (Homo sapiens) (UniProt P40763); experiment: LTEA_HepaRG_STAT3: Life Technologies and Expression Analysis (LTEA) Assay for Signal transducer and activator of transcription (STAT3) using HepaRG (AID 2283529)
Outline: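 HepaRG, 48 h exposure, 8-pt half-log series (top 100 uM), 0.5% DMSO vehicle, duplicates. Readout: STAT3 transcript by Fluidigm qRT-PCR, housekeeping-normalized; bidirectional fit vs DMSO baseline.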

[15] = read-out: solute carrier (SLCO1B1), SLCO1B1 (gene 10599); experiment: LTEA_HepaRG_SLCO1B1: Life Technologies and Expression Analysis (LTEA) Assay for solute carrier (SLCO1B1) using HepaRG (AID 2283530)
Outline: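 SLCO1B1 transcript read by qRT-PCR (Fluidigm arrays), normalized to three housekeeping genes, after 48 h chemical exposure of HepaRG cells; bidirectional concentration-response fitting versus 0.5% DMSO baseline. Eight-point half-log series, maximum 100 uM.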

[16] = read-out: sulfotransferase 2A1 (SULT2A1), SULT2A1 (gene 6822); experiment: LTEA_HepaRG_SULT2A1: Life Technologies and Expression Analysis (LTEA) Assay for sulfotransferase 2A1 (SULT2A1) using HepaRG (AID 2283531)
Outline: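 HepaRG, 48 h chemical exposure, 8-pt half-log curve from 100 uM in 0.5% DMSO, duplicates. Readout: TaqMan qRT-PCR of SULT2A1 mRNA, housekeeping-normalized. Bidirectional fit vs DMSO baseline.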

[17] = read-out: Transforming Growth Factor (TGFA), TGFA (gene 7039); experiment: LTEA_HepaRG_TGFA: Life Technologies and Expression Analysis (LTEA) Assay for Transforming Growth Factor (TGFA) using HepaRG (AID 2283532)
Outline: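 qRT-PCR read-out of TGFA transcript, normalized to three housekeeping genes, fitted bidirectionally against 0.5% DMSO baseline. Human HepaRG cultures received chemicals for 48 h at eight half-log concentrations, top 100 uM.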

[18] = read-out: Lipase C (LIPC), LIPC (gene 3990); experiment: LTEA_HepaRG_LIPC: Life Technologies and Expression Analysis (LTEA) Assay for Lipase C (LIPC) using HepaRG (AID 2283514)
Outline: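 HepaRG, 48 h exposure, 8-pt half-log series from 100 uM in 0.5% DMSO, duplicates. Readout: LIPC mRNA by Fluidigm qRT-PCR, housekeeping-normalized (ACTB/GAPDH/POLR2A). Gain or loss fitted bidirectionally against DMSO baseline.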

Chain of Nuclear factor erythroid 2-related factor 2 (Homo sapiens) (Q16236 whole entry, looked up): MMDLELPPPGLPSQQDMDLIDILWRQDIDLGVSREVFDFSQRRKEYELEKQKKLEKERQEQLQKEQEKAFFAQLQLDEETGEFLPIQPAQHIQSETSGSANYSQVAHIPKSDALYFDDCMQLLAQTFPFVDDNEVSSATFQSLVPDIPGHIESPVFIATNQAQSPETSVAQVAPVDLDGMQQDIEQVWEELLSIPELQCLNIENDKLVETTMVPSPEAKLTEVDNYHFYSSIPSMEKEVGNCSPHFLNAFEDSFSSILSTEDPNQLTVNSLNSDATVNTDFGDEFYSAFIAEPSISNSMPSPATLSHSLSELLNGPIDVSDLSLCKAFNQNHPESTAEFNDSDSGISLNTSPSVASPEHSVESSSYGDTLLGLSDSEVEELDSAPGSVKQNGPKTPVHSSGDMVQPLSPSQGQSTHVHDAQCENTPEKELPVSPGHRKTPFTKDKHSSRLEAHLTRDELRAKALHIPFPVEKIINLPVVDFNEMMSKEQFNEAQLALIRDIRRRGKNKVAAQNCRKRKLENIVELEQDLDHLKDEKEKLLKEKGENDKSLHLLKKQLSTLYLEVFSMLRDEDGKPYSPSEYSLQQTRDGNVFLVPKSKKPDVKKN
Chain of Signal transducer and activator of transcription 3 (Homo sapiens) (P40763 whole entry, looked up): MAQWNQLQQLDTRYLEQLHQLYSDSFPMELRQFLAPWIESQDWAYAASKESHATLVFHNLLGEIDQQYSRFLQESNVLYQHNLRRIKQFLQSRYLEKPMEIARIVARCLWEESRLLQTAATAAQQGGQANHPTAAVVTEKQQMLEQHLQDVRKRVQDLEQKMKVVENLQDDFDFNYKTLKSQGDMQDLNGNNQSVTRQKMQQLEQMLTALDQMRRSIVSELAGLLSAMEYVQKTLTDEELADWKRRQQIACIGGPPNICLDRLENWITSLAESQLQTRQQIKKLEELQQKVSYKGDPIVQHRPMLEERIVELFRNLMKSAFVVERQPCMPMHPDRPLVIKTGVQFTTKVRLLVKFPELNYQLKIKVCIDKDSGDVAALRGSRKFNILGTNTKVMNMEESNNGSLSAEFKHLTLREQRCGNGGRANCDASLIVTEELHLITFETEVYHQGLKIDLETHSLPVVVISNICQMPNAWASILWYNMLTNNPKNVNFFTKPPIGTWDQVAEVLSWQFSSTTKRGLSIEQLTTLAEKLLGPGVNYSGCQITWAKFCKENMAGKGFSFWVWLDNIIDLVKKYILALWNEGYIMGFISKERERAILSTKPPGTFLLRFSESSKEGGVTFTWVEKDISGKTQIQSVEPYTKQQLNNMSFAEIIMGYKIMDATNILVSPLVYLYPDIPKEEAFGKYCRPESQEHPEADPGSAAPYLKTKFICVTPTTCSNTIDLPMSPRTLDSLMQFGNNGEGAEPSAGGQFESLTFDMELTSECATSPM

With Nc1ccc(Nc2ccccc2)cc1 the outcome [1] was “inactive”, the outcome [2] was “inactive” and the outcome [3] was “inactive”. The outcome [4] was “inactive”, the outcome (MYC, MYC (gene 4609)) was “inactive” and the outcome [5] was “inactive”. The AC50 [6] was 79.9 µM (active), the outcome [7] was “inactive” and the outcome [8] was “inactive”. The outcome [9] was “inactive”, the outcome [10] was “inactive” and the outcome [11] was “inactive”. The outcome [12] was “inactive”, the outcome [13] was “inactive” and the outcome [14] was “inactive”. The AC50 [15] was 35.4 µM (active), the outcome [16] was “inactive” and the outcome [17] was “inactive”.

CC[C@H]1OC(=O)[C@H](C)[C@@H](O[C@H]2C[C@@](C)(OC)[C@@H](O)[C@H](C)O2)[C@H](C)[C@@H](O[C@@H]2O[C@H](C)C[C@H](N(C)C)[C@H]2O)[C@](C)(O)C[C@@H](C)C(=O)[C@H](C)[C@@H](O)[C@]1(C)O was tested, and the outcome [18] was “inactive”, the outcome [2] was “inactive” and the outcome [3] was “inactive”. The outcome [4] was “inactive”, the outcome (MYC, MYC (gene 4609)) was “inactive” and the outcome [5] was “inactive”. For the same compound, the outcome [6] was “inactive”, the outcome [7] was “inactive” and the outcome [8] was “inactive”. The outcome [9] was “inactive”, the outcome [10] was “inactive” and the outcome [11] was “inactive”. The outcome [12] was “inactive”, the outcome [13] was “inactive” and the outcome [14] was “inactive”. For the same compound, the outcome [15] was “inactive”, the outcome [16] was “inactive” and the outcome [17] was “inactive”.

With O=C(O)c1cccc(Oc2ccccc2)c1 the outcome [1] was “inactive”, the outcome [2] was “inactive” and the outcome [3] was “inactive”. The outcome [4] was “inactive”, the outcome (MYC, MYC (gene 4609)) was “inactive” and the outcome [5] was “inactive”. For the same compound, the outcome [6] was “inactive”, the outcome [7] was “inactive” and the outcome [8] was “inactive”. The outcome [9] was “inactive”, the AC50 [10] was 50 µM (active) and the outcome [11] was “inactive”. For the same compound, the outcome [12] was “inactive”, the outcome [13] was “inactive” and the outcome [14] was “inactive”. The outcome [15] was “inactive”, the outcome [16] was “inactive” and the outcome [17] was “inactive”.

In the case of C1N2CN3CN1CN(C2)C3, the outcome [1] is reported as “inactive”, the outcome [2] is reported as “inactive” and the outcome [3] is reported as “inactive”. For the same compound, the outcome [4] was “inactive”, the outcome (MYC, MYC (gene 4609)) was “inactive” and the outcome [5] was “inactive”. For the same compound, the outcome [6] was “inactive”, the outcome [7] was “inactive” and the outcome [8] was “inactive”. For the same compound, the outcome [9] was “inactive”, the outcome [10] was “inactive” and the outcome [11] was “inactive”. For the same compound, the outcome [12] was “inactive”, the outcome [13] was “inactive” and the outcome [14] was “inactive”. For the same compound, the outcome [15] was “inactive”, the outcome [16] was “inactive” and the outcome [17] was “inactive”.

For CCCCC(CC)COC(=O)CCCCCCCCC(=O)OCC(CC)CCCC (stereo not drawn), the outcome [1] was “inactive”, the outcome [2] was “inactive” and the outcome [3] was “inactive”. For the same compound, the outcome [4] was “inactive”, the outcome (MYC, MYC (gene 4609)) was “inactive” and the outcome [5] was “inactive”. The outcome [6] was “inactive”, the outcome [7] was “inactive” and the outcome [8] was “inactive”. The outcome [9] was “inactive”, the outcome [10] was “inactive” and the outcome [11] was “inactive”. The outcome [12] was “inactive”, the outcome [13] was “inactive” and the outcome [14] was “inactive”. For the same compound, the outcome [15] was “inactive”, the outcome [16] was “inactive” and the outcome [17] was “inactive”.

In the case of Fc1ccccc1[C@@H](F)COC1CCC(Nc2ncnc3[nH]ncc23)CC1 (stereo partly drawn), the outcome [1] is reported as “inactive”, the AC50 [2] is reported as 28 µM (active) and the AC50 [3] is reported as 56.5 µM (active). The AC50 [4] was 64.7 µM (active), the AC50 (MYC, MYC (gene 4609)) was 34 µM (active) and the AC50 [5] was 50 µM (active). The AC50 [6] was 35.8 µM (active), the outcome [7] was “inactive” and the outcome [8] was “inactive”. The AC50 [9] was 55.8 µM (active), the AC50 [10] was 11.7 µM (active) and the AC50 [11] was 26.5 µM (active). For the same compound, the AC50 [12] was 88.8 µM (active), the outcome [13] was “inactive” and the AC50 [14] was 8.85 µM (active). The AC50 [15] was 71.7 µM (active), the AC50 [16] was 65.7 µM (active) and the AC50 [17] was 50 µM (active).
